Screening data as filed in PubChem.
In the library only some 1.3% were active in any assay of this set; here they are far more common.
Vif-A3F inh – Vif-A3F binding inhibition; AID 602313; actives 0.2% (n = 390,000); HeLa A3F-eYFP + Vif (tagged APOBEC3F with the HIV-1 protein that degrades it), YFP fluorescence increase; Potency, µM (series often up to 46.1 µM), inactives show at the top dose activity, negative = active; note: potency is the fitted concentration of half-maximal effect; % of control where 0% means no effect; nearly all actives have a fitted effect of over 65% in size
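Fluorescence increase (Ex 488/Em 500-530) after overnight compound treatment at 37 deg C flags inhibition of Vif-driven A3F-eYFP loss in stable HeLa A3F-eYFP/Vif cells seeded overnight beforehand.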
GRP78 ERSR act – inducers of ER stress response in human glioma cells | U87-MG GRP78 promoter luciferase reporter, 16 h | Potency, µM, for inactives: at the highest dose activation, hits mostly activators | actives 0.02% (n = 420,000) | AID 602332; note: potency is the fitted concentration of half-maximal effect; series mostly up to about 76 µM; % of control where 0% means no effect; nearly all actives have a fitted effect of over 35% in size
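Stably transfected U87-MG human glioma cells carrying a GRP78-based luminescent sensor were seeded at 1000 cells/well, pin-dosed with compounds and incubated 16 h. Luciferase reagent was then added, and end-point luminescence was read after 10 min at room temperature.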
TRPML1 inh – blocks the human TRPML1 channel. TRPML1-inducible cells, Ca2+ dye fluorescence, FDSS; stronger effect = lower value; inhibition of EC80 agonist-evoked calcium signal. activity change, negative = inhibition, % (test concentration not listed). AID 624415. Q9GZU1. actives 0.02% (n = 390,000); in the data active = activity change below about -50%; inconclusive = between about -30% and that limit;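 note: stimulus is agonist 54-4 at its EC80 concentration; % is set by controls: 0 for no effect and ±100 for the full control effect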
Target sequence (Q9GZU1 whole entry, looked up): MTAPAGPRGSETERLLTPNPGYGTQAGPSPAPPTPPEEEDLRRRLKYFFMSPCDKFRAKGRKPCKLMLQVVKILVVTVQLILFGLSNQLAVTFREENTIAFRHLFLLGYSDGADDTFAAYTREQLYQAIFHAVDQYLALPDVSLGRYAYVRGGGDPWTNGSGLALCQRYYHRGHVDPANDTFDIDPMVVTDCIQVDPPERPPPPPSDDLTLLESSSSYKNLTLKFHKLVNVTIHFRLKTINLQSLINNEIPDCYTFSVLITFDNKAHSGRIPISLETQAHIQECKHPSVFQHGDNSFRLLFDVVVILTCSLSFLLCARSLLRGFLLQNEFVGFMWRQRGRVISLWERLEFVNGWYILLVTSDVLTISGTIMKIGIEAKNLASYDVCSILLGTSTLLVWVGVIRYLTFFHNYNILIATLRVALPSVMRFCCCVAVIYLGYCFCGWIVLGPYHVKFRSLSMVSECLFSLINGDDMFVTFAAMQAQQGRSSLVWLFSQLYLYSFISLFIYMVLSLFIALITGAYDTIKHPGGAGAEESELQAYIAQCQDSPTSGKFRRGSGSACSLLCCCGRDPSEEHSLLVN
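Tet-induced TRPML1-DL cells loaded with Ca8 no-wash calcium dye were read kinetically on FDSS. Compound addition was followed by EC80 agonist 54-4 (4 uM final); inhibition was read over 110 s.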
Vif-A3G inh – Vif-A3G binding inhibition; Q9HC16; HeLa A3G-eYFP + Vif (tagged APOBEC3G with the HIV-1 protein that degrades it), YFP fluorescence, overnight; Potency, µM (highest dose often 46.1 µM), for inactives: top-dose activity, negative = active, usual class: inhibitors; actives 0.076% (n = 410,000); note: potency is the fitted concentration of half-maximal effect; % is set by controls: 0 for no effect and ±100 for the full control effect; nearly all actives have a fitted effect of over 60% in size
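Read-out is eYFP fluorescence (Ex 488/Em 500-530) from Vif-expressing HeLa A3G-eYFP cells; more signal means A3G escaped Vif-mediated degradation. Cells plated overnight, compound pinned in, incubated overnight at 37 deg C.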
TRPML1 ag – activates the human TRPML1 channel. TRPML1-expressing cells, Ca2+ dye fluorescence, FDSS. activation, % (test concentration not listed). actives 0.12% (n = 410,000). AID 624414; in the data active = activation above about 50%; inconclusive = mostly about 30% to 49%; note: 0% is about no effect
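In this qHTS format, compounds were pin-transferred onto Ca8-dye-loaded TRPML1-DL cells induced with Tet overnight, and intracellular Ca2+ fluorescence was recorded kinetically for 110 s after a 10 s baseline. A subsequent 4uM final 54-4 (EC80) addition followed by a second 110 s read served as the antagonist phase.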
ALOX12 inh – inhibitors of human 12S-lipoxygenase ALOX12; purified 12hLO, xylenol orange hydroperoxide absorbance; actives 1.1% (n = 580,000); Potency, µM (titrated, usually from 108 µM), without a hit: at the top dose activity change, negative = inhibition, usual class: inhibitors; AID 1671190; note: potency is the fitted concentration of half-maximal effect; % is set by controls: 0 for no effect and ±100 for the full control effect
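Purified human 12hLO at 150 nM in 25 mM Hepes, 0.01% Triton X-100, pH 7.0, preincubated 15 min at room temperature with compound. Reaction started with 40 uM arachidonic acid, 30 min at room temperature. Hydroperoxide measured by Fe-xylenol orange, 573/405 nm absorbance ratio.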
Active calls of the source: *; ? = inconclusive; nt = no result shown; [ ] = dose if it differs, or a comment. Unless noted, calls come from the whole dose curve; as a rule, active = well fitted curve in the direction sought with a large enough effect; inconclusive = small, poorly fitted or top-dose-only effect, or another doubt; inactive = no such curve, though single readings can be large; an effect the other way counts as inactive or inconclusive.

SMILES	Vif-A3F inh	GRP78 ERSR act	TRPML1 inh	Vif-A3G inh	TRPML1 ag	ALOX12 inh
O=C(Nc1nc(-c2ccc(Cl)cc2)cs1)NC1CCCCC1	-10%	3%	19	7%	2	50µM*
CC1(C)Cc2c(sc(NC(=S)NC(=O)c3ccccc3)c2C(=O)O)CO1	-6%	-3%	-15	-4%	0	28µM*
Cc1ccc(N2NC3(CCN(C(N)=O)CC3)NC2=O)cc1	13%	-1%	14	0%	0	?
Cn1c(-c2csc(-c3ccccc3)n2)n[nH]c1=S	-13%	5%	-8	0%	-1	32µM*
C#CCN(C[C@@H]1[C@@H](OC(=O)Nc2cccs2)[C@@H](OC(=O)Nc2cccs2)Cn2c(=O)n(CCCCCC)c(=O)n21)S(=O)(=O)c1ccc(C)cc1	-6%	-6%	-3	-5%	0	10µM*
O=C1NN(c2cccc(Br)c2)C(=O)/C1=C/c1ccc(-c2cc([N+](=O)[O-])ccc2O)o1	0%	-3%	4	2%	0	nt
Oc1ccc(C2=Nn3c(nnc3-c3ccco3)SC2)cc1O	-9%	?	3	?	0	7.1µM*
C/C(=N\NC(=S)Nc1ccc(C)c(C)c1)c1ccc(N2CCOCC2)cc1	1%	-5%	22	0%	1	35µM*
Oc1ccc(Nc2ccc3ccccc3c2)cc1	-21%	6%	16	-19%	0	45µM*
CC(C)CCCCCCNC(=S)Nc1ccc(S(=O)(=O)N2CCOCC2)cc1	-1%	-4%	-12	-13%	0	50µM*
CC(NC(=O)c1ccc(SC(F)F)cc1)c1ccccn1 (stereo not drawn)	nt	nt	nt	nt	nt	-17%
CCc1ccc(S(=O)(=O)/N=C2\C=C(NS(=O)(=O)c3ccccc3)C(=O)c3ccccc32)cc1	-1%	11%	?	-28%	2	?
CC1=C(C(=O)OCc2ccccc2)C(c2ccccc2[N+](=O)[O-])NC(=O)N1C (stereo not drawn)	9%	0%	nt	-2%	nt	16µM*
CCN(CC)c1ccc2c(c1)OC(N)=C(C#N)C2c1cccnc1 (stereo not drawn)	?	2%	6	?	70*	?
CN1CCN(C(=O)c2cc3c(c(-c4cccc(Br)c4)n2)[C@@H](CCO)N(S(=O)C(C)(C)C)C3)CC1 (stereo partly drawn)	nt	-4%	-18	-2%	2	?
CC(C)CNC(=O)CN(c1cccc(Cl)c1Cl)S(=O)(=O)c1ccccc1	nt	nt	nt	nt	nt	-21%
COc1cc(/C=C/C(=O)OCCOc2ccc(Cl)cc2)ccc1O	nt	nt	nt	nt	nt	20µM*
S=c1sc2c(s1)SCCCS2	nt	nt	nt	nt	nt	32µM*
CC1CC(C)(C)N(C(=O)CN2C(=O)c3ccccc3C2=O)c2ccccc21 (stereo not drawn)	1%	-2%	-15	1%	94*	-3%
CC(C)c1noc(CN2CCN(c3cccc(F)c3C#N)CC2)n1	nt	nt	nt	nt	nt	-22%
CCCCN(C(=O)c1ccc([N+](=O)[O-])s1)c1c(N)n(CCCC)c(=O)[nH]c1=O	13µM*	-4%	6	-17%	0	-15%
Cc1ccc(NC(=O)CSC2=NC(C)(C)N=C2c2ccc(C)cc2)cc1	nt	nt	nt	nt	nt	-5%
Cc1ccc(/C=C2\SC(N3CCN(C(c4ccccc4)c4ccccc4)CC3)=NC2=O)o1	-9%	0%	11	-5%	0	3.5µM*
COC(=O)c1sc(=S)n(-c2ccc(Br)cc2)c1N	nt	nt	nt	nt	nt	11µM*
Clc1cccc(N/N=C/c2ccc(N3CCOCC3)cc2)c1	3%	1%	-26	-7%	0	?
SMILES	Vif-A3F inh	GRP78 ERSR act	TRPML1 inh	Vif-A3G inh	TRPML1 ag	ALOX12 inh
CCCSc1nc(N2CCOCC2)c2c(c1C#N)CCCC2	-2%	-5%	38	0%	1	3%
COC(=O)CNC(=O)CSc1ccccn1	15%	-4%	26	1%	1	?
CNC(=O)c1ccc(NC(=O)c2cc(=O)[nH]c3ccccc23)cc1	nt	nt	nt	nt	nt	0%
O=C(COC(=O)c1ccccn1)Nc1ccccc1OC(F)F	?	-1%	-27	-4%	0	-2%
O=C1c2cccc3c(N4CCCCC4)ccc(c23)C(=O)N1c1cccc(O)c1	4µM*	2%	-16	?	88*	-19%
COc1cccc(-n2cnnc2SCC(=O)NC(C)c2cccc3ccccc23)c1 (stereo not drawn)	nt	nt	nt	nt	nt	1%
COc1cccc(C(=O)NC(=S)Nc2ccc(N3CCCC3)cc2)c1	-3%	4%	-10	-7%	1	?
Cc1ccc(NC2=C(Cl)C(=O)OC2OC(=O)c2ccc(C)cc2)cc1 (stereo not drawn)	2%	-8%	9	0%	3	7.9µM*
CC(C)(C)c1cc(C(F)(F)F)c(C#N)c(=O)[nH]1	2%	-8%	4	1%	-1	?
Cc1ccc(C2(c3ccc(O)cc3)CCCCC2)cc1	nt	nt	nt	nt	nt	-86%
CN1CC(=O)N(C2CCCC2)Cc2c(NCc3ccc(F)cc3)ncnc21	nt	nt	nt	nt	nt	15%
Cc1ccc(-c2cc(C(=O)N3CC(C)OC(C)C3)c3ccccc3n2)o1 (stereo not drawn)	-3%	2%	-7	-9%	-1	?
Cc1cc(C)c2c(N)c(-c3ccc(C#N)cc3)sc2n1	nt	nt	nt	nt	nt	4µM*
CC(C)Cc1nn2c(=O)cc(COC(=O)c3ccc(NC(=O)c4cccs4)cc3)nc2s1	1%	1%	-68*	6%	2	-18%
O=C(CNc1cc(S(=O)(=O)N2CCCCC2)ccc1N1CCCCC1)Nc1ccc(F)cc1	nt	nt	nt	nt	nt	10µM*
COc1ccc2nc(-c3ccco3)c(-c3ccco3)nc2c1	0%	-2%	-3	1%	-1	18µM*
CN1C(=O)/C(=C/c2coc3ccc(O)cc3c2=O)SC1=S	-10%	-2%	-8	1%	7	-13%
O=C(/C=C/c1ccccc1)C1=C(O)C(=O)N(CCO)C1c1cccc([N+](=O)[O-])c1 (stereo not drawn)	6%	1%	1	4%	0	22µM*
COc1cc2ccc(=O)oc2cc1O	-4%	-1%	3	0%	1	12%
COc1ccc(NC(=O)Cc2ccc(C)cc2)cc1S(=O)(=O)N1CCCCC1	1%	-4%	-4	1%	-1	182%
CSc1ccccc1NC(=O)c1ccccc1	-7%	6%	15	1%	1	-8%
CC/C(=N/Nc1cccc(C)c1)c1cnnc(SC)n1	?	-2%	-9	-1%	2	7.9µM*
NC(=O)N/N=C/c1cccc(Br)c1	nt	nt	nt	nt	nt	-32%
COc1ccc(Br)c2oc(S)cc(=O)c12	-16%	3%	15	1%	0	6.3µM*
